# Results from article PMC6792352, “Limited Chemical Structural Diversity Found to Modulate Thyroid Hormone Receptor in the Tox21 Chemical Library” (Environmental Health Perspectives, 2019).
# Where a name gives a salt, the structure may show the parent alone.
# System: thyroid hormone receptor (endogenous TRα and TRβ)
# Parameters: species or system GH3-TRE-Luc (rat pituitary); GH3-TRE-Luc luciferase reporter, antagonist mode against 1 nM T3, loss of signal, qHTS
# Settings: antagonist mode, 1 nM T3, no GH3 cytotoxicity hit, read-out: Average AC50 (uM) GH3-TRE-Antag
row,Structure (SMILES),AC50 [µM]
1,COC(=O)c1c(C(F)F)nc(C(F)(F)F)c(C2=NCCS2)c1CC(C)C [Thiazopyr],> 90
2,O=C(O)C(F)(F)C(F)(F)C(F)(F)C(F)(F)C(F)(F)C(F)(F)C(F)(F)F [Ammonium perfluorooctanoate],77.1
3,CC(C)CC(N(C)C)C1(c2ccc(Cl)cc2)CCC1 (stereo not drawn) [Sibutramine hydrochloride],29.8
4,CCN(CC)c1nc(C)cc(OP(=S)(OC)OC)n1 [Pirimiphos-methyl],57.1
5,CC(C)NC(C)Cc1ccc(I)cc1 (stereo not drawn) [Iofetamine hydrochloride],22.3
6,C[C@]12CC[C@H]3[C@@H](CCC4=CC(=O)CC[C@@]43C)[C@@H]1CC[C@@H]2OC(=O)CCc1ccccc1 [Testosterone 17-phenylpropionate],30
7,CCOP(=S)(OCC)SCSP(=S)(OCC)OCC [Ethion],71.9
8,Nc1ccc(N=Nc2ccc(-c3ccc(N=Nc4c(S(=O)(=O)O)cc5cc(S(=O)(=O)O)c(N=Nc6ccccc6)c(O)c5c4N)cc3)cc2)c(N)c1 [C.I. Direct Black 38],14
9,Cn1c(-c2ccccc2)cc(-c2ccccc2)[n+]1C [Difenzoquat metilsulfate],68.7
10,"Oc1ccc(Cl)c(Cl)c1 [3,4-Dichlorophenol]",59.5
11,"Clc1nc(Cl)nc(Cl)n1 [2,4,6-Trichloro-s-triazine]",> 90

# Same assay, conditions: read-out: Average AC50 (uM) GH3-TRE-Antag; 24 h; antagonist
row,Structure (SMILES),AC50 [µM]
1,CN1C(=O)CN=C(c2ccccc2)c2cc(Cl)ccc21 [Diazepam],49.5
2,O=C1CN=C(c2ccccc2)c2cc(Cl)ccc2N1CC1CC1 [Prazepam],> 50
3,O=c1oc2ccccc2c(O)c1C(CC(O)c1ccc(-c2ccc(Br)cc2)cc1)c1ccccc1 (stereo not drawn) [Bromadiolone],44.3
4,"CCc1cc(OC)c(C[C@@H](C)N)cc1OC [(-)-2,5-Dimethoxy-4-ethylamphetamine hydrochloride]",71.2
5,Cc1ccc(OP(=O)(Oc2ccc(C)cc2C)Oc2ccc(C)cc2C)c(C)c1 [TXP],70.6
6,Nc1c(Cl)cc([N+](=O)[O-])cc1Cl [Dicloran],91.8
7,CC[C@]1(O)CC[C@H]2[C@@H]3CCC4=CCCC[C@@H]4[C@H]3CC[C@@]21C [Ethylestrenol],7.8
8,Cl[Si](Cl)(c1ccccc1)c1ccccc1 [Dichlorodiphenylsilane],76.3
9,CN1C(=S)CN=C(c2ccccc2)c2cc(Cl)ccc21 [Sulazepam],43.6
10,Cc1nnc2n1-c1ccc(Cl)cc1C(c1ccccc1)=NC2 [Alprazolam],41.3
11,Cc1cc2c3c(c1)C(c1ccccc1)=N[C@@H](NC(=O)c1ccncc1)C(=O)N3CC2 [CI-1018],27.4
12,C[C@]12CC[C@H]3[C@@H](CCC4=CC(=O)CC[C@@H]43)[C@@H]1CC[C@@H]2O [Nandrolone],32.5
13,C[C@]12CC[C@H]3[C@@H](CCC4=CC(=O)CC[C@@H]43)[C@@H]1CC[C@@H]2OC(=O)CCc1ccccc1 [Nandrolone phenpropionate],19.5
